NPSR antagonist – qHTS Assay for Antagonists of the Neuropeptide S Receptor: cAMP Signal Transduction; CHO-NPSR cells, cAMP TR-FRET, antagonist mode; 220,000 tested, 1% active; Q6W5P4; Potency, µM (series often up to 38.3 µM), for the others: top-dose activity change, negative = inhibition, usual class: inhibitors; further: potency means the concentration at half of the fitted maximal effect; nearly all actives have a fitted effect of over 50% in size
Target sequence (Q6W5P4 whole entry, looked up): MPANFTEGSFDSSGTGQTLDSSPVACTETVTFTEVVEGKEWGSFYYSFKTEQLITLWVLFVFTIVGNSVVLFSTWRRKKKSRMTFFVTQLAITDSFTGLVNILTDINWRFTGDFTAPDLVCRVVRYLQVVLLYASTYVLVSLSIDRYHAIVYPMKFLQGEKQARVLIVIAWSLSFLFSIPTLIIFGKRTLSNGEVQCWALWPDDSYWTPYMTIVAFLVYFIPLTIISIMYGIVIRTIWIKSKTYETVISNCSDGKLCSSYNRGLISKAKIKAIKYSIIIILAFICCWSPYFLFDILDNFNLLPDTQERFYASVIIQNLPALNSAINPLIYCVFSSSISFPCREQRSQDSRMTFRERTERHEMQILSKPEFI
IMPase Li inh – qHTS Assay for Identifying the Cell-Membrane Permeable IMPase Inhibitors: Potentiation with Lithium; Potency, µM (series often up to 59.4 µM), inactives show top-dose activity, negative = IMPase inhibition, most hits filed as inhibitors; CHO-M1 cells, IP1 TR-FRET (IP-One), carbachol + lithium; 210,000 tested, 0.35% active; AID 1457, 2008;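 further: IP1 builds up when IMPase is blocked and the TR-FRET signal falls; potency means the concentration at half of the fitted maximal effect; plate controls were basal vehicle for no effect and high inhibitor control for full effect; nearly all actives have a fitted effect of over 50% in size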
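Test compounds were applied to CHO-M1 cells previously cultured for 16–30 h at 2000 per well. A small lithium amount accompanied them; after 30 min at 37C, IP1 was quantified by TR-FRET.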
IMPase cell inh – qHTS Assay for Identifying the Cell-Membrane Permeable IMPase Inhibitors; CHO-M1 cells, IP1 accumulation, HTRF TR-FRET ratio; inhibition (IP1 accumulation), % at 46.1 µM; 120,000 tested, under 10 active; AID 901, 2007; active means well fitted curve in the direction sought with a large enough effect in the signal ratio, not every such curve was filed as active; inconclusive means small, poorly fitted or top-dose-only effect, or a change in a side signal; inactive means no such curve, though single readings can be large or run the other way; the % refers to the signal ratio;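 further: cells stimulated with carbachol in lithium chloride buffer; plate controls were DMSO basal wells for no effect and reference inhibitor wells for full effect; higher means more IMPase inhibition seen as more IP1 and lower FRET ratio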
Target sequence (P97697 whole entry, looked up): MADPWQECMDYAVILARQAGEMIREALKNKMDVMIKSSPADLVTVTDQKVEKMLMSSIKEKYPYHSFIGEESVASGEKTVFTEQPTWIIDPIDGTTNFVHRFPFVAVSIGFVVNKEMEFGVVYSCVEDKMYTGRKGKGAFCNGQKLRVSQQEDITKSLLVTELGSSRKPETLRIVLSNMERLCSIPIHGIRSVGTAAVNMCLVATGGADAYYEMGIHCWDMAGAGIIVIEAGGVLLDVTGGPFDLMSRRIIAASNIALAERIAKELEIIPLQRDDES
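Cellular IMPase inhibition is scored as a rise in cytosolic IP1, detected by competitive TR-FRET between d2-labelled IP1 and a europium anti-IP1 antibody. M1-expressing CHO cells were stimulated with carbachol for 30 min at 37C, with lithium (50 mM LiCl) present in the buffer.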
HPGD inh – qHTS Assay for Inhibitors of HPGD (15-Hydroxyprostaglandin Dehydrogenase) | Potency, µM, for inactives: at the highest dose activity change, negative = inhibition, usual class: inhibitors | 15-hydroxyprostaglandin dehydrogenase [NAD(+)] (Homo sapiens), P15428 | 150,000 tested, 4.3% active | purified HPGD, NADH fluorescence kinetic, PGE2 substrate; active means well fitted inhibition curve with a large enough effect, not every such curve was filed as active; inconclusive means small, poorly fitted or top-dose-only effect, or another doubt; inactive means no such curve, though single readings can be large or run the other way; further: potency means the concentration at half of the fitted maximal effect
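NADH formation kinetics: reaction with 30 uM PGE2 and 1 mM NAD+ (final), 20 nM enzyme, Tris-HCl pH 8 with Tween 20, after 15 min compound preincubation at room temperature. Fluorescence change, last versus first of five reads.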
ALOX12 inhib – qHTS Assay for Inhibitors of 12-hLO (12-human lipoxygenase) | Polyunsaturated fatty acid lipoxygenase ALOX12 (Homo sapiens), P18054 | purified 12-hLO, xylenol orange hydroperoxide absorbance | Potency, µM (series often up to 57.1 µM), inactives show at the highest dose activity change, negative = inhibition, hits mostly inhibitors | 150,000 tested, 0.12% active | AID 1452, 2008; further: potency means the concentration at half of the fitted maximal effect; nearly all actives have a fitted effect of over 55% in size
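Purified human 12hLO (150 nM final) was preincubated with compounds for 15 min at room temperature in 25 mM Hepes pH 7.0, 0.01% Triton X-100, then reacted with 40 uM arachidonic acid for 30 min. Hydroperoxide was detected with ferrous iron/xylenol orange.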
ALDH1A1 inh – qHTS Assay for Inhibitors of Aldehyde Dehydrogenase 1 (ALDH1A1); 220,000 tested, 7.3% active; Potency, µM (highest dose often 75.3 µM), for inactives: at the highest dose activity, negative = inhibition, most hits filed as inhibitors; Aldehyde dehydrogenase 1A1 (Homo sapiens), P00352; Purified ALDH1A1, NADH fluorescence, propionaldehyde substrate; active means well fitted inhibition curve with a large enough effect, not every such curve was filed as active; inconclusive means small, poorly fitted or top-dose-only effect, or another doubt; inactive means no such curve, though single readings can be large or run the other way;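 further: potency means the concentration at half of the fitted maximal effect; plate controls were no enzyme wells and a reference inhibitor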
The depositor's hits bear a star; ? = inconclusive; nt = not tested or not shown; [ ] = another dose, or the depositor's remark. Sampled rows, rich in hits. Any-hit rate of the full collection: about 8.9%. Unless noted, the call rests on the fitted dose curve; in most records, active means well fitted curve in the direction sought with a large enough effect; inconclusive means small, poorly fitted or top-dose-only effect, or another doubt; inactive means no such curve, though single readings can be large; an effect the other way counts as inactive or inconclusive. Unless noted, on the % scale 0 is the no-effect control and ±100 the full control effect.

SMILES	NPSR antagonist	IMPase Li inh	IMPase cell inh	HPGD inh	ALOX12 inhib	ALDH1A1 inh
COCCN(C(=S)Nc1c(C)cc(C)cc1C)C(C)c1cccnc1 (stereo not drawn)	10%	4%	nt	7.9µM*	-6%	?
CSc1nc(-c2ccco2)nn1S(=O)(=O)c1ccccc1	7%[46.1 µM]	25%[38.3 µM]	2	14µM*	4%	14µM*
CCC(C)Oc1cccc(C(=O)Nc2ccccc2N2CCOCC2)c1 (stereo not drawn)	-26%[46.1 µM]	21%[38.3 µM]	11	-18%	2%	?
CCOC(=O)C1C(=O)C=C(c2cccc(NS(C)(=O)=O)c2)CC1c1ccco1 (stereo not drawn)	-18%[46.1 µM]	6%	4	-22%	-10%	20µM*
O=C(Nc1ccccc1Cl)c1ccc(-n2cccn2)c([N+](=O)[O-])c1	-4%	4%	nt	nt	nt	8.9µM*
O=C(CN1C(=O)COc2ccc(S(=O)(=O)N3CCCC3)cc21)N1CCCC1	6%	nt	nt	nt	nt	nt
Clc1ccc(CNC2CCCC2)cc1	-5%[46.1 µM]	26%[38.3 µM]	2	-1%	1%	1%
COc1ccc2nc(S(=O)Cc3ncc(C)c(OC)c3C)[nH]c2c1 (stereo not drawn)	-54%	8%	1[20.6 µM]	28µM*	-12%	-2%[20.9 µM]
CCCOc1ccc(C(=O)Nc2cc(-c3nn4c(C)nnc4s3)ccc2C)cc1	3%[46.1 µM]	-4%[38.3 µM]	1	1.3µM*	3%	-6%
COc1ccc(Cn2c(CCC(=O)N3CCN(c4ccccn4)CC3)nc3ncccc3c2=O)cc1	-15%[46.1 µM]	16%[38.3 µM]	3	-13%	-7%	?
COC(=O)c1sc(NC(C)=O)c(C(=O)OC)c1C	-2%[46.1 µM]	23%[38.3 µM]	-8	32µM*	-2%	?
COc1ccc(-n2c(=S)[nH]c3cc(C(=O)NCCCN4CCCC4=O)ccc3c2=O)cc1	-9%[46.1 µM]	1%[38.3 µM]	-4	-9%	-1%	18µM*
O=C(NCCN1CCN(c2ccccc2)CC1)c1ccc(NC(=O)C2CCCO2)cc1 (stereo not drawn)	-57%[46.1 µM]	29%[38.3 µM]	4	-12%	2%	28µM*
Cn1cccc1Cc1nnc(SCC(=O)Nc2ccc3c(c2)OCCO3)n1-c1ccc(F)cc1	-10%	-1%	1	0%	1%	20µM*
CCOC(=O)CCCNC(=O)c1cncc(Br)c1	1%[46.1 µM]	-2%[38.3 µM]	7	-3%	-2%	15%
COc1ccccc1CCNC(=O)C1CCCO1 (stereo not drawn)	-8%[46.1 µM]	-14%[38.3 µM]	-2	18µM*	3%	-4%
C=C1CSc2nc(=O)c3c4c(sc3n21)CCCC4	-5%[46.1 µM]	-4%[38.3 µM]	4	14µM*	0%	-15%
Cc1ccc(-c2c[n+](CC(=O)c3ccc(Br)cc3)c3n2CCCCC3)cc1	-24%	1%	nt	nt	nt	?
COc1ccc(CNC(=O)c2ccc(C(C)(C)C)cc2)cc1	19%	1%	nt	nt	nt	9%
CC(C)CNS(=O)(=O)c1ccc(NC(=O)Cn2nc(-c3ccc(F)cc3)ccc2=O)cc1	3%	-9%	nt	7.9µM*	-5%	5%
COc1cccc(C(Nc2ccccn2)c2oc(CO)cc(=O)c2O)c1 (stereo not drawn)	9%	3%	nt	nt	nt	?
CCN(CC)S(=O)(=O)c1ccc2c(c1)[nH]c(=S)n2CC	-2%	8%	nt	nt	nt	18µM*
O=[N+]([O-])c1ccc(/C=N/NC(=S)Nc2ccccc2)o1	-48%	-1%	9	25µM*	-4%	2%
Cc1ccc(S(=O)(=O)Nc2ccc(NC(=O)c3cccs3)cc2)cc1	-28%	8%	nt	nt	nt	28µM*
COc1ccc(C2CC(=O)c3c([nH]c(C(=O)OC4CCC(C)CC4)c3C)C2)cc1OC (stereo not drawn)	nt	nt	3	nt	nt	nt
SMILES	NPSR antagonist	IMPase Li inh	IMPase cell inh	HPGD inh	ALOX12 inhib	ALDH1A1 inh
O=C(OC(C(=O)NCc1ccc2c(c1)OCO2)c1ccc(Cl)cc1)c1ccco1 (stereo not drawn)	-24%[46.1 µM]	-2%[38.3 µM]	2	28µM*	-17%	14µM*
CC(NC(=O)c1cc(Br)ccc1Cl)c1ccccc1 (stereo not drawn)	-3%	nt	nt	nt	nt	nt
COc1cc(/C=C2/NC(=O)NC2=O)cc(Br)c1OCc1ccc(C(=O)O)cc1	6%	10%	nt	nt	nt	?
CSc1nc2[nH]c3c(c2c2ncnn12)CCCC3	-9%[46.1 µM]	18%[38.3 µM]	1	-12%	-1%	1%
COC(=O)CNC(=O)c1ccc(NS(=O)(=O)c2cc([N+](=O)[O-])ccc2Cl)cc1	-3%	nt	nt	nt	nt	?
FC(F)(F)c1ccc(CN2C[C@@H]3C(c4ccc(Cl)nc4)C4(c5cccnc5)CC3(C4)[C@H]2c2ccccc2)cc1 (stereo partly drawn)	-55%	7%	nt	-18%	-5%	-17%
Cc1cccc(NCC(=O)NNC(=S)Nc2ccccc2)c1	-5%	2%	nt	nt	nt	14µM*
COc1cccc(NC(=O)CSc2nc3n[nH]c(C)c3c(=N)n2-c2cccc(OC)c2)c1	?	9%[38.3 µM]	7	?	-5%	?
Cc1nc(N2CCN(C)CC2)c2cc(-c3ccccc3)sc2n1	-40%	2%	nt	nt	nt	?
O=C1C(Nc2ccc(O)cc2)=C/C(=N/S(=O)(=O)c2cccs2)c2ccccc21	6.3µM*	50%	nt	nt	nt	?
CCOc1cc2c3c(c1)C1(OCCO1)C(=O)N3C(C)(C)CC2C (stereo not drawn)	-10%[46.1 µM]	6%[38.3 µM]	6	-8%	4%	?
O=C1CCC/C(=N/NC(=O)c2sc3ccccc3c2Cl)C1	-15%	nt	nt	nt	nt	nt
CC(C)Cn1c(C(C)C)nc([N+](=O)[O-])c1Sc1ccc(Cl)cn1	-7%[46.1 µM]	4%	?	-22%	-13%	22µM*
CC(=O)Nc1sc(NC(=O)c2ccc([N+](=O)[O-])cc2)nc1-c1cccs1	20%	nt	nt	nt	nt	nt
COC(=O)Cn1nc(-c2ccccc2)n(-c2ccccc2)c1=S	3%[46.1 µM]	2%[38.3 µM]	-7	6%	3%	8%
O=[N+]([O-])c1ccc(O)c(/C=N/n2c(CO)nc3ccccc32)c1	9%	nt	nt	nt	nt	3.2µM*
CCOc1ccc(NS(=O)(=O)c2ccc3[nH]cc(C(=O)N(CC)CC)c(=O)c3c2)cc1	-9%[46.1 µM]	-2%[38.3 µM]	-11	?	16µM*	?
Cc1ccc(C(CC(=O)N2CCOCC2)c2ccco2)cc1 (stereo not drawn)	-12%[46.1 µM]	21%[38.3 µM]	-5	20µM*	0%	?
O=C(N=c1ccn(-c2nc3ccccc3nc2NS(=O)(=O)c2ccc(Cl)cc2)cc1)c1ccccc1Cl	44%	nt	nt	nt	nt	0.63µM*
CC1CCc2c(sc(/N=C/N(C)C)c2C#N)C1 (stereo not drawn)	9%	2%	nt	nt	nt	?
CC1(C)C(=O)C2(CCCCC2)C(=O)OC1c1ccc(O)cc1 (stereo not drawn)	-4%[46.1 µM]	-2%[38.3 µM]	2	-11%	-6%	3%
